Data on 71 compounds can be found in PubChem BioAssay AID652189 (Johns Hopkins Ion Channel Center, 2013).

The campaign covered roughly 2,300 compounds. About 900 (39%) were called active.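 The calls were made as follows: active = mean duplicate percent inhibition, scaled so buffer wells are 0 and the reference blocker 100, over three buffer SD above buffer mean; inactive = the rest.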 These entries were drawn from the full list.

For the assay, the target named is Anoctamin-1 (Mus musculus) (UniProt Q8BHY3). As to the kind of experiment: TMEM16A chloride channel inhibitors, confirmation, cell-based, re-confirmation (AID 652189). As to conditions: HEK293 TMEM16A/YFP-H148Q, iodide quench fluorescence, at 10 µM, ionomycin added to raise cell calcium; active compounds read high.
Chain of Anoctamin-1 (Mus musculus) (Q8BHY3 whole entry, looked up): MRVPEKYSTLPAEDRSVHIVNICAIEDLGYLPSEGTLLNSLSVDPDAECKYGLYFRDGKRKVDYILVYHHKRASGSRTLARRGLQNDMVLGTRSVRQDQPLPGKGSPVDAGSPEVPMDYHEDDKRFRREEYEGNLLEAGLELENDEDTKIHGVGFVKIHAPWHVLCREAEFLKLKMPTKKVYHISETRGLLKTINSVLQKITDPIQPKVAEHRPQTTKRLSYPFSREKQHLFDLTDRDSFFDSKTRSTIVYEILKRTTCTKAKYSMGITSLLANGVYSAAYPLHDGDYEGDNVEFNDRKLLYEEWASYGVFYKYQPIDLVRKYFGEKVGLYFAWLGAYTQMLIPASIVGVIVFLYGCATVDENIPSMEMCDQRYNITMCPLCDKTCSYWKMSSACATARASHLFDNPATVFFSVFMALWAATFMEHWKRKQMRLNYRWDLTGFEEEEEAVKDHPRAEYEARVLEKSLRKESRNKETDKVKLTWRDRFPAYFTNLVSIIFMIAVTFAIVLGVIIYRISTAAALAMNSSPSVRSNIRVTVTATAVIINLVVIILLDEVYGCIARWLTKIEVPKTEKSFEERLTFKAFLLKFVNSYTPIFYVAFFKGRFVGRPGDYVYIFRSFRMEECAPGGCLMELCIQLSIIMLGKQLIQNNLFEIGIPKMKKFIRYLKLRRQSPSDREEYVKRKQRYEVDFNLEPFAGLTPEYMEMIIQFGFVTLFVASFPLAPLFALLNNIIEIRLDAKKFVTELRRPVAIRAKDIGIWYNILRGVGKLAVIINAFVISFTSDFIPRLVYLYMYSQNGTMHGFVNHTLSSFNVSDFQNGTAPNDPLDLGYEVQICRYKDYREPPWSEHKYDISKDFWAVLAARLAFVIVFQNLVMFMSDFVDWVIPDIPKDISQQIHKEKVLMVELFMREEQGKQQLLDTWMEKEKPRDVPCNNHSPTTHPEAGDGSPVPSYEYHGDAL
The term inhibition denotes the change of the read-out against control, counted positive when it falls. Take `Fc1ccc2[nH]c3c(N4CCSCC4)ncnc3c2c1`: the inhibition was 41.5% (active).

Turning to `COC(=O)c1ccc(NC(=O)c2ccccc2NS(=O)(=O)c2ccccc2)cc1`, the inhibition is 29.5% (active).

As to `O=C(Nc1cccc(S(=O)(=O)Nc2ccc(Cl)cc2)c1)c1ccc2c(c1)OCCO2`, the inhibition is 19% (active).

Regarding `Cc1noc(C)c1COC(=O)c1cc2ccccc2cc1O`, the inhibition result is “inactive”.

As to `COc1ccc(-n2c(C)cc(C(=O)CSc3nnc(-c4cccs4)o3)c2C)cc1`, the inhibition entry was “inactive”.

Take `O=C(NCCc1ccc2c(c1)OCCO2)c1cc2ccccc2o1`: the inhibition was 21% (active).

As for `CCC(=O)Nc1ccc2nc(C)n(Cc3ccccc3Cl)c(=O)c2c1`, the inhibition entry was “inactive”.

Consider `Cc1nc2ccccc2cc1OCc1ccc(F)cc1`, for which the inhibition is 22.5% (active).

Consider `Cc1ccc(N2C(=O)S/C(=C/c3cn(C)c4ccccc34)C2=O)cc1`, for which the inhibition result is “inactive”.

As to `Cc1nc(C)c(-c2csc(NCCc3ccccc3)n2)s1`, the inhibition was 36% (active).

As for `Cc1cc(C=O)c(C)n1-c1ccc(NC2CCCCC2)c([N+](=O)[O-])c1`, the inhibition was 23.5% (active).

Consider `COc1ccc(Cl)cc1NC(=O)CCS(=O)(=O)c1cc2c(cc1C)NC(=O)CO2`, for which the inhibition entry is “inactive”.

On to `O=C(O)c1ccc(NC(=O)C2CCCCC2)cc1`, for which the inhibition entry is “inactive”.

Take `N#Cc1nc(COc2ccc(-c3ccccc3)cc2)oc1NCc1cccnc1`: the inhibition result was “inactive”.

For `C=CCn1c(SCC(=O)Nc2nc3ccccc3s2)nnc1-c1ccccc1O`, the inhibition was 30.5% (active).

On to `c1ccc(-c2nnc(SCc3nc4ccccc4[nH]3)o2)cc1`, for which the inhibition entry is “inactive”.

In the case of `O=C(COc1ccccc1)NCc1ccc2c(c1)OCO2`, the inhibition result was “inactive”.

As to `CCOC(=O)N1CCN(C(=O)c2ccc3c(c2)N(Cc2ccc(C)cc2)CCS3)CC1`, the inhibition entry was “inactive”.

With `CCOC(=O)N1CC=C2C(C#N)=C(N)C(C#N)(C#N)[C@H](c3cccs3)[C@H]2C1`, the inhibition entry is “inactive”.

As to `CSc1nsc(NC(=O)Nc2ccccc2)n1`, the inhibition was 45% (active).

For `O=c1cc(C(F)(F)F)[nH]c(=O)n1C1CCCCC1`, the inhibition entry was “inactive”.

Take `Cc1cccc(-n2c(SCC(N)=O)nc3c(c2=O)C2(CCCCC2)Cc2ccccc2-3)c1`: the inhibition is 22% (active).

Turning to `COc1cc(CC(=O)Nc2nc(-c3ccc(F)c(F)c3)cs2)cc(OC)c1OC`, the inhibition was 25.5% (active).

For `CCCCn1ccnc1C(=O)c1cccc(S(=O)(=O)N2c3ccccc3CC2C)c1` (stereo unspecified), the inhibition entry is “inactive”.

As for `Cn1c(=O)n(C)c2cc(S(=O)(=O)N3CCCc4ccccc43)ccc21`, the inhibition entry is “inactive”.

Regarding `COc1ccc(CN(C)C(=O)CC(c2ccccc2)c2ccccc2)cc1`, the inhibition entry was “inactive”.

As for `O=C1NC(=O)C2C1C(c1ccc([N+](=O)[O-])cc1)=NN2Cc1ccccc1` (stereo unspecified), the inhibition result is “inactive”.

In the case of `COc1ccc(CCC(=O)c2ccc(OC)cc2)cc1`, the inhibition entry was “inactive”.

As for `CC1CCN(C(=O)c2ccc(CSc3ccc(Cl)cc3)cc2)CC1`, the inhibition is 50.5% (active).

As for `O=C(CNCCC1=CCCCC1)Nc1ccccc1N1CCCCCC1`, the inhibition is 19.5% (active).

For the compound `COc1ccc(CNc2nnnn2C)cc1`, the inhibition result was “inactive”.

With `O=C(CSCc1ccc(Cl)cc1)N1CCN(Cc2ccc3c(c2)OCO3)CC1`, the inhibition is 20% (active).

For the compound `CN(c1cccc(NC(=O)c2ccc(CN3CCc4ccccc4C3)cc2)c1)S(C)(=O)=O`, the inhibition was 20.5% (active).

For `C=CCSc1nsc(NC(=O)Nc2cccc(C(C)=O)c2)n1`, the inhibition was 53% (active).

With `Cc1ccc(F)cc1NC(=O)Cc1nn(C)c(=O)c2ccccc12`, the inhibition was 34.5% (active).

Consider `Cc1[nH]n(-c2cccc(Cl)c2)c(=O)c1-c1ccc(Cl)cc1`, for which the inhibition is 24% (active).

As for `CCOC(=O)C(Sc1ncc(C#N)c(N)n1)C(C)C` (stereo unspecified), the inhibition result was “inactive”.

Consider `O=C(COC(=O)CCc1c[nH]c(=O)[nH]1)Nc1ccccc1Cl`, for which the inhibition entry was “inactive”.

For `O=C(N/N=C/c1cc(Cl)cc([N+](=O)[O-])c1O)C(O)(c1ccccc1)c1ccccc1`, the inhibition result is “inactive”.

`Cc1ccc(NC(=O)C(C)c2cccc(C(=O)c3ccccc3)c2)cc1` (stereo unspecified): the inhibition was 30.5% (active).

Take `CN1c2ccc(C=O)c3c(C=O)ccc(c23)N(C)C1(C)C`: the inhibition result was “inactive”.

Regarding `C=C(C)Cn1c(C)cc(C)c(S(=O)(=O)c2ccccc2C)c1=O`, the inhibition entry was “inactive”.

Regarding `CC(=O)c1c(C)[nH]c(C(=O)COC(=O)c2cccc(S(=O)(=O)N(C)c3ccccc3)c2)c1C`, the inhibition is 33.5% (active).

Take `CC(=O)c1cc(CN2CCC(C(=O)Nc3cccc(-c4cscn4)c3)CC2)cs1`: the inhibition is 21.5% (active).

As for `Cc1cccc(N=Nc2c(O)[nH]c3ccc(F)cc23)c1`, the inhibition entry was “inactive”.

Turning to `Cc1nc(SCC(=O)N2CCc3ccccc3C2)c2c(C)c(C)sc2n1`, the inhibition result is “inactive”.

On to `COc1ccc(OCC(=O)NCCc2ccc(S(N)(=O)=O)cc2)cc1`, for which the inhibition result is “inactive”.

With `O=C(CN1CCN(C(=S)NC2CCCC2)CC1)Nc1ccc(Oc2ccccc2)cc1`, the inhibition entry was “inactive”.

Take `CCOC(=O)c1cccc(NC(=O)CCn2nnc3ccccc32)c1`: the inhibition entry is “inactive”.

In the case of `CCCCNC(=O)CSc1nc2n[nH]c(C)c2c(=N)n1-c1cccc(Cl)c1C`, the inhibition entry is “inactive”.

Turning to `COc1ccc(C(=O)NC2CCCc3c2cnn3-c2cccc(C)c2C)c(OC)n1` (stereo unspecified), the inhibition was 65.5% (active).

With `COc1ccc(-c2nc(CCNC(=O)c3ccc(Br)o3)cs2)cc1`, the inhibition entry is “inactive”.

As for `CCOC(=O)C1=C(CN2CCc3ccccc32)NC(=O)NC1c1cccc([N+](=O)[O-])c1` (stereo unspecified), the inhibition result was “inactive”.

On to `O=C(Nc1ccccc1)c1ccccc1NC(=O)C(F)(F)F`, for which the inhibition was 26.5% (active).

`Cc1nc(CNS(=O)(=O)c2ccc(Oc3ccccc3)cc2)cs1`: the inhibition result was “inactive”.

Regarding `Cc1ccc(-n2ncc3c(N4CCN(c5ccc(F)cc5)CC4)ncnc32)c(C)c1`, the inhibition is 28.5% (active).

Regarding `Cc1ccc2c(c1)N(CC(=O)N1CCCc3ccccc31)C(=O)C(C)O2` (stereo unspecified), the inhibition entry is “inactive”.

For `Fc1ccc(CSc2nnc(-c3cc4c(s3)-c3ccccc3CC4)o2)cc1`, the inhibition result was “inactive”.

As for `CCN(CC)S(=O)(=O)c1ccc(N(C)Cc2ccc(C(F)(F)F)cc2)nc1`, the inhibition was 22% (active).

Regarding `CN(C)c1cc[n+](Cc2ccccc2)cc1`, the inhibition result was “inactive”.

For `N#CC1=C(SCc2ccccc2)NC(=O)C(C#N)C12CCCC2` (stereo unspecified), the inhibition is 17.5% (active).

With `CC(C)CNC(=S)NNC(=O)c1nn(C)cc1Cl`, the inhibition result is “inactive”.

`COc1ccc(S(=O)(=O)NCCCCOc2ccc(Cl)cc2)cc1`: the inhibition is 23.5% (active).

For `CCCC(=O)Nc1ccccc1N1CCN(C(=O)c2ccccc2)CC1`, the inhibition result is “inactive”.

For the compound `CCn1nccc1C(=O)Nc1ccc(S(=O)(=O)NC23CC4CC(CC(C4)C2)C3)cc1`, the inhibition entry is “inactive”.

As to `COc1ccc(NC(=O)C2=CC(c3ccc(OC)c(OC)c3)=NS(=O)(=O)N2C)cc1`, the inhibition was 27% (active).

For `Cc1ccc(C)c(N2CCN(S(=O)(=O)c3ccc4c(c3)oc(=O)n4C)CC2)c1`, the inhibition entry is “inactive”.

Consider `CCCOc1ccc(Cc2c(Cl)nc(SC)nc2NC)cc1`, for which the inhibition was 44.5% (active).

As to `O=C(NC(=S)Nc1ccccc1C(=O)O)c1ccc(-c2ccc(Br)cc2)o1`, the inhibition entry was “inactive”.

For `Cc1ccc(-n2[nH]c(C)c(/C=N/N3C(=O)c4cccc5cccc(c45)C3=O)c2=O)cc1`, the inhibition entry was “inactive”.

Consider `Cn1c(CCN2CCCCCC2)nc2cc(NC(=O)Nc3ccccc3)ccc21`, for which the inhibition result was “inactive”.
